{"source": "PubChem BioAssay (NCI)", "note": "The panel holds about 83,000 compounds, 20% with a hit somewhere; the sample as a whole holds those more often.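 The endpoint reported here, percent growth, reads 100 for growth as untreated, 0 for no net growth and -100 for all cells dead.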 Active and inactive are the calls of the source. Rule for the calls: active = growth percent below 10; inactive = the rest."}
{"tested_on": "HOP-62 NSCLC", "test": "NCI-60 one-dose screen, 48 h (100 = growth as untreated, 0 = no growth, -100 = all killed)", "conditions": "10 µM"}
{"smiles": "Cn1cnc([N+](=O)[O-])c1/C=C1\\Oc2ccc(Cl)cc2C1=O", "growth": "93.5% (inactive)"}
{"smiles": "CCOC(=S)Sc1ccc([N+](=O)[O-])cc1[N+](=O)[O-]", "growth": "94% (inactive)"}
{"smiles": "NC(N)=NS(=O)(=O)c1ccc(Nc2ccc3nnc(-c4ccncc4)n3n2)cc1", "growth": "110% (inactive)"}
{"smiles": "N#C/C(=C\\N1C(=O)/C(=C/c2cccc([N+](=O)[O-])c2)SC1=S)c1nc2ccccc2s1", "growth": "73.1% (inactive)"}
{"smiles": "CC(=O)Nc1ccc(Sc2ccc(NC(C)=O)cc2)cc1", "growth": "70.7% (inactive)"}
{"smiles": "O=C(CCl)N1c2ccccc2Sc2ccc3ccccc3c21", "growth": "-77.8% (active)"}
{"smiles": "Cc1ccc(Cl)cc1Nc1nc(C(F)(F)F)ccc1C(=O)N/N=C/c1c(Cl)cccc1Cl", "growth": "7.32% (active)"}
{"smiles": "COc1ccc(C2C=C(c3ccc(Cl)c(Cl)c3)N=C3SC(C)=CN32)cc1OC", "note": "(centres undefined)", "growth": "82.3% (inactive)"}
{"smiles": "CCn1nc(-c2ccccn2)c2cccnc2c1=S", "growth": "98% (inactive)"}
{"smiles": "C=C[C@]1(C)C=C2C(=O)[C@@]3(O)OC(=O)[C@@]4(CCCC(C)(C)[C@H]34)[C@@]2(O)CC1", "growth": "-1.33% (active)"}
{"smiles": "CCN(CC)CCCOC(=O)Nc1ccccc1Cl", "growth": "112% (inactive)"}
{"smiles": "O=S(=O)(NC1c2ccccc2Oc2ccccc21)c1cc(Cl)ccc1Cl", "growth": "89.4% (inactive)"}
{"smiles": "N#Cc1ccc(-n2cnc(NC(=O)[C@H]3CCN(C#N)C3)c2)cc1", "growth": "23% (inactive)"}
{"smiles": "CC(=O)n1nc(C(=O)OC(C)(C)C)c2cc(F)c(F)cc21", "growth": "99% (inactive)"}
{"smiles": "O=C1CC[C@@H](C(=O)N[C@H]2CSSC[C@@H](C(=O)NCCc3ccccc3)NC(=O)[C@H](Cc3ccccc3)NC(=O)[C@@H]3CCCN3C(=O)[C@@H]3CCCN3C2=O)N1", "growth": "55.1% (inactive)"}
{"smiles": "CCc1c(C(=O)NCc2c(O)ccc3cccc(O)c23)[nH]c(C)c1C(C)=O", "growth": "59% (inactive)"}
{"smiles": "CS(=O)(=O)Nc1ccc(OCc2nnc(-c3ccc(Cl)cc3)o2)c(F)c1", "growth": "87.2% (inactive)"}
{"smiles": "COc1ccc(-c2nc(-c3nc4ccc(OC)cc4[nH]3)c3ccccn23)cc1", "growth": "63% (inactive)"}
{"smiles": "CC(C)c1ncc(CO)n1Cc1c(Cl)cccc1Cl", "growth": "103% (inactive)"}
{"smiles": "NC1CCC(Nc2nc(NCc3ccc(-c4ccco4)nc3)c3ncn(C4CCCC4)c3n2)CC1", "note": "(centres undefined)", "growth": "-17.1% (active)"}
{"smiles": "c1ccc(C2CCCCC2)c(OCCCCCN2CCNCC2)c1", "growth": "78.9% (inactive)"}
{"smiles": "N#Cc1c(-c2ccccc2)nc(SCC(=O)N2CCOCC2)[nH]c1=O", "growth": "83.7% (inactive)"}
{"smiles": "Cc1cn(C(=O)/C(Cl)=C(/Cl)C(=O)O)c2ccccc12", "growth": "88% (inactive)"}
{"smiles": "C=CCNCCCN1C(=O)c2ccc3c4c(ccc(c24)C1=O)C(=O)N(CCCNCC=C)C3=O", "growth": "-53% (active)"}
